Rows were chosen to be rich in hits. Some 4.1% of all compounds tested hit in one or more screens of this group.
ALR inh = human ALR oxidase inhibition via reduced H2O2 | P55789 | purified ALR, DTT oxidation, H2O2 HRP-luminol luminescence | inhibition, % (test concentration not listed) | 290,000 compounds, 3.8% hits | AID 485317;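 active = mean replicate inhibition above about 79%, with every replicate also reaching it, limit read from the data; inconclusive = only one of the two criteria met; inactive = mean below limit and not every replicate reaching it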
CaV13 ICDI inh = Disruptors of the CACNA1D IQ motif to Ca2+-dependent inactivation inhibitor domain association, primary screening, Förster resonance energy transfer in intact living …. inhibition, % at 12.3 µM. 340,000 compounds, 0.098% hits. HEK cells, CFP/YFP FRET ICDI-IQ, plate reader, 10 min; percent FRET-ratio fall versus neutral wells. AID 743397;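 active = mean replicate inhibition of at least 30% and at least 1% of replicates passing that level; inconclusive = only one of the two criteria is met; inactive = neither criterion is met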;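 also: 0% = median of the neutral control wells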
PolyA inh = inhibitors of polyadenylation in S. cerevisiae; 300,000 compounds, 0.02% hits; activity score, % at 12 µM; S. cerevisiae SKY197-pL101 polyadenylation reporter, beta-gal luminescence; efflux-impaired pdr1/pdr3 knockout yeast; score 100 = 6 SD above DMSO;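 active = lowest replicate activity score at least 50, where 100 means six control SD above control mean; inconclusive = lowest score under 50 but half or more replicates reach 50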;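 also: yeast exposed to compound for 9 h at 30 °C; higher score means more reporter readthrough which indicates perturbed polyadenylation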
IDE cell inh = cellular human IDE inhibition | P14735 | HEK cells, FAbetaB cleavage, fluorescence polarization | 320,000 compounds, 0.41% hits | inhibition, % at 5.59 µM;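 active = percent inhibition above the average of all tested compounds plus 3 SD, set per screening campaign, cut at about 16% in these data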;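 also: IDE supplied by intact live HEK cells; FP after avidin binding of uncleaved biotin substrate so inhibition keeps polarization high; 0% = DMSO wells and 100% = 60 µM reference IDE inhibitor Ii1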
M18AAP inhibitor = blocks P. falciparum M18 aspartyl aminopeptidase | recombinant PfM18AAP, H-Glu-NHMec fluorogenic cleavage | inhibition, % at 7.35 µM | 290,000 compounds, 1.2% hits;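 active = inhibition above the campaign mean inhibition over all tested compounds plus 3 SD, cut at about 28% in these data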;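 also: 0% = plate median of test compound wells and 100% = 2 mM ZnCl2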
IDE act = activators of human insulin-degrading enzyme in cells; activation, % at 5.96 µM; HEK cells, FAbeta-B cleavage, fluorescence polarization; 0% vehicle, 100% cell-free pure enzyme wells; AID 493087; P14735; 340,000 compounds, 0.073% hits;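 active = activation above the mean of all tested compounds plus 3 SD, set per screening campaign, cut at about 17% in these data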
The depositor's hits bear a star; ? = inconclusive; nt = no result shown.

SMILES	ALR inh	CaV13 ICDI inh	PolyA inh	IDE cell inh	M18AAP inhibitor	IDE act
CC(C(=O)Nc1ccc(O)cc1C(=O)O)N1C(=O)/C(=C\c2cccs2)SC1=S (stereo unspecified)	87*	-3	-6	6	24	-6
COc1ccc(C(C(=O)NCC2CCCO2)N(C(=O)CNC(=O)c2cccs2)c2ccccc2C)cc1OC (stereo unspecified)	-7	-5	-7	-3	-1	8
COC(=O)c1cc(NCc2cccs2)ccc1N1CCOCC1	100*	-8	11	6	1	3
O=C(NCCN1CCOCC1)c1ccccc1N1C(=O)[C@@H]2Cc3c([nH]c4ccccc34)C(c3ccccc3)N2C1=O (stereo partly specified)	99*	nt	18	-3	-3	8
COc1ccccc1N1CCN(c2cc(N3CCCC3)nc(C)n2)CC1	?	nt	-1	2	0	3
Cc1ccccc1/C=N/Nc1nc2ccccc2[nH]1	73	11	-6	-3	19	6
O=S(=O)(Nn1c(O)c(C=C2N=c3ccccc3=N2)sc1=S)c1ccccc1	nt	9	0	-4	25	-1
O=C(CCCc1ccccc1)Nc1ccnn1C1CCN(Cc2ccc(CO)o2)CC1	-5	-7	-7	-3	3	11
CCCC(=O)Nc1ccc2nc(SCC(=O)Nc3nccs3)sc2c1	99*	nt	26	-4	-2	-4
COc1ccc(OC)c2c(C)cc(N3CCCN(C)CC3)nc12	98*	-8	1	2	-2	7
CCNC(=S)NNC(=O)Nc1ccccc1	6	-8	8	0	21	2
CCN(CC)CCn1c2c(c(SCC(=O)Nc3ccc(F)c(F)c3)nc1=O)CCC2	92*	-4	17	1	nt	3
COc1cccc2cc(-c3csc(CCn4nc(C)cc4C)n3)c(=O)oc12	98*	nt	-1	6	5	2
COc1ccc(S(=O)(=O)NCC2CCCN(Cc3cccnc3)C2)cc1 (stereo unspecified)	-1	7	-3	-2	-1	-1
CCS(=O)(=O)C1=NSC2=NC(=O)/C(=C\c3ccc(OS(=O)(=O)c4ccccc4)c(OC)c3)C(=N)N21	97*	nt	-10	4	7	-3
O=C(CSc1ccccc1)Nc1ccc(N2CCN(c3ccccc3)CC2)c(F)c1	100*	-5	-11	6	4	3
Oc1[nH]c2ccc(Br)cc2c1N=NC(=S)N1CCOCC1	99*	-2	-6	8	8	-18
Cc1ncc(CO)c(/C=N/Nc2cccc(Cl)n2)c1O	86*	-4	7	-2	15	4
CC1=NN(C(N)=S)C(=O)C1N=Nc1ccc(O)cc1 (stereo unspecified)	nt	-4	4	nt	29*	6
O=CN1CCN(C(C(=O)NC2CCCCC2)c2ccc(Cl)cc2)CC1 (stereo unspecified)	nt	-8	13	2	nt	-2
Cc1cccnc1NC(=O)CNC(=O)C12CC3CC(CC(C3)C1)C2	nt	-7	-3	-3	nt	6
COc1ccccc1N1CCN(C(=O)CN2C(=O)c3ccccc3C2=O)CC1	1	-5	17	1	1	0
Cc1cc(C)c2nc(SCC(=O)NCC3CCCO3)c(C#N)cc2c1 (stereo unspecified)	-18	-3	3	1	-15	5
CCOC(=O)Cc1cnc(NC(=O)CSc2nc(C)c(CC)c(=O)[nH]2)s1	99*	-2	-5	-1	7	2
CCC(O)CC(C(=O)NNc1ccccc1)C(=O)NNc1ccccc1 (stereo unspecified)	99*	12	-32	3	10	9
SMILES	ALR inh	CaV13 ICDI inh	PolyA inh	IDE cell inh	M18AAP inhibitor	IDE act
O=c1c2ccccc2[nH]c2ccc(F)cc12	-1	9	-30	2	-8	1
Cc1ccc(C(=O)Nc2nc3nc(-c4ccccc4)cc(=O)n3[nH]2)cc1	92*	-5	11	1	-7	6
CCOC(=O)C1(O)CC(C)=NN1C(=O)c1cccc(Cl)c1 (stereo unspecified)	1	-15	12	3	-2	0
N#C/C(=C\c1ccc([N+](=O)[O-])o1)c1nc2ccccc2[nH]1	-9	-101	711*	9	5	nt
Cc1cccc(Nc2n[nH]c(=S)s2)c1C	99*	-8	3	10	21	-2
Cc1ccnc(N2C(=O)c3ccccc3C2O)c1 (stereo unspecified)	-2	-6	-2	0	0	6
Cc1cc(C)nc(NS(=O)(=O)c2ccc(NC(=O)COc3ccccc3F)cc2)n1	52	-3	nt	-3	nt	1
CCn1c(=O)c2c3c(sc2n2c(=S)[nH]nc12)CCC3	87*	nt	8	6	-6	7
O=C(CN(C1CCCCC1)S(=O)(=O)c1ccc(F)cc1)NCC1CCCO1 (stereo unspecified)	nt	-5	nt	nt	nt	0
Nc1ccc(C(=O)N/N=C/c2ccc(N3CCOCC3)s2)cc1	nt	-6	nt	11	nt	-2
Cc1cc(NC(=S)Nc2ccc(C)c(Cl)c2)n[nH]1	97*	-17	-9	-2	2	-6
CCOC(=S)SCC(=O)Nc1ncc(C)s1	99*	-1	19	7	9	4
Cc1c(C(N)=O)cc([N+](=O)[O-])cc1[N+](=O)[O-]	nt	-17	nt	nt	nt	7
O=C(NCc1ccccc1)C1=C[C@H](c2ccc(C(F)(F)F)cc2)C[C@H](OCc2ccc(CO)cc2)O1	nt	-6	-11	-3	6	0
C#CCOCCOCCOCCNc1nc(N2CCN(C(=O)CCCCCCCCCCNC(=O)[C@H]([C@@H](C)CC)n3cc(CCCCCN)nn3)CC2)nc(N2CCN(C(=O)CCCCCCCCCCNC(=O)[C@@H]([C@H](C)CC)n3cc(CCCCCN)nn3)CC2)n1	8	nt	nt	-8	nt	nt
CCCN(C(=O)C1CCCN(c2ncnc3c2nc2n3CCCCC2)C1)c1ccc(F)cc1 (stereo unspecified)	-4	-2	-3	-1	0	6
C#CCOCCOCCOCCNc1nc(N2CCN(C(=O)CCCCCCCCCCNC(=O)[C@H]([C@@H](C)CC)n3cc(CCCCN=C(N)N)nn3)CC2)nc(N2CCN(C(=O)CCCCCCCCCCNC(=O)[C@H](CO)n3cc(CCCCCN)nn3)CC2)n1	-12	nt	nt	4	nt	40*
Cc1nn(C2CCCCC2)c(N)c1-c1ccccc1	97*	-5	4	1	8	2
Cc1ccc(S(=O)(=O)N2CCCC2C(=O)NCc2ccc3c(c2)OCO3)cc1 (stereo unspecified)	-8	8	4	6	-9	3

Source: PubChem
